The values that follow come from PubChem BioAssay (EPA / NIEHS).

Records with an inconclusive call do not appear. The source holds several records for some structures; these can differ, active in one and inactive in another. Active and inactive are the calls of the source. How the source made its calls, unless noted: active means hit-call score of the fitted dose curve at least 0.9, where 1 is the maximum; inconclusive means response in the unintended direction; inactive means score below 0.9.

Assay [1] in a line: ATG_VDRE_CIS: Attagene CIS-FACTORIAL HepG2 Assay for human Vitamin D Receptor Element (VDRE) (AID 2282968; active means hit-call score of the fitted dose curve at least 0.9, where 1 is the maximum; inactive means score below 0.9). Particulars: HepG2 VDRE cis-reporter transcription, actives raise or lower the signal. A digest of the protocol:
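Steps: transfect HepG2 with multiple reporter transcription units; dose chemicals 24 h; isolate RNA; RT-PCR; label with 6-FAM primer extension; HpaI digest; capillary electrophoresis. Curves fitted both directions against DMSO.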

Assay [2] can be described thus: ATG_M_19_TRANS: Attagene TRANS-FACTORIAL HepG2 Assay for M19 Transcription Factor (Internal Marker) (AID 2282974). Particulars: HepG2 Attagene TRANS-FACTORIAL M19 internal marker reporter. Summed up: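 Background-control readout: after 24 h chemical exposure of transfected HepG2 carrying GAL4-driven reporter units, RNA was reverse-transcribed, amplified, fluorescently labeled and sized by capillary electrophoresis; gain-of-signal fit against DMSO.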

Assay [3] deals with Glucocorticoid receptor (Homo sapiens) (UniProt P04150). The assay can be described thus: ATG_GR_TRANS: Attagene TRANS-FACTORIAL HepG2 Assay for human Glucocorticoid Receptor (GR) (AID 2282978).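 Further: activators score as hits since higher reporter transcript over DMSO is fitted.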 Particulars: HepG2 Attagene TRANS GR reporter, mRNA transcription. Summed up: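 Readout is reporter transcript from a chimeric GR-Gal4 acting on GAL4-UAS in transfected human HepG2 liver cells after 24 h exposure, quantified by RT-PCR and capillary electrophoresis. Activation fitted upward against DMSO.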
Sequence of Glucocorticoid receptor (Homo sapiens) (P04150 whole entry, looked up, the tested form may be a part): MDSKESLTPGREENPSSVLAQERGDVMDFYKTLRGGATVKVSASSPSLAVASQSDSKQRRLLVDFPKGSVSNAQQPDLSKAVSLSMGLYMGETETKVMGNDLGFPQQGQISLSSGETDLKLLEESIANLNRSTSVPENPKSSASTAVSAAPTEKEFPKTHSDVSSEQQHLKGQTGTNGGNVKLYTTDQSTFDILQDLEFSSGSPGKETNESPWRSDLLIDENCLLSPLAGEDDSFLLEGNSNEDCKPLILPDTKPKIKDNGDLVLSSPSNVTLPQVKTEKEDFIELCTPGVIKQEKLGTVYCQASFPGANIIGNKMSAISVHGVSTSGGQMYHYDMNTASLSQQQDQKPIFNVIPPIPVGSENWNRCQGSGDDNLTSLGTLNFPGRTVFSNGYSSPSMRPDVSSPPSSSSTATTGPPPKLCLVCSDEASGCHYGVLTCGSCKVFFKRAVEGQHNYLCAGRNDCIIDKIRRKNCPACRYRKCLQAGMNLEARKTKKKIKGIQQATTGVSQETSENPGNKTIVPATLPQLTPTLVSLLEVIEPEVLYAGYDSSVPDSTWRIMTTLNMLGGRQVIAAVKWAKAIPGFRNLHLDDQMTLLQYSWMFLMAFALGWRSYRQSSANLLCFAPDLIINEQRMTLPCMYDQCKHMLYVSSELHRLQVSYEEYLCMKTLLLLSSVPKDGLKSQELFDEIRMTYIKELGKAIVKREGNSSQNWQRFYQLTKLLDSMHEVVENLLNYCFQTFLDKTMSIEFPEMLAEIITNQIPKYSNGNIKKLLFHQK

In assay [4] the target is Bile acid receptor (Homo sapiens) (UniProt Q96RI1). The assay can be described thus: ATG_FXR_TRANS: Attagene TRANS-FACTORIAL HepG2 Assay for Farnesoid X Receptor (FXR) (AID 2282979).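 Further: hits raise reporter mRNA above DMSO so AC50 marks FXR activation.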 Particulars: HepG2 Attagene TRANS FXR-GAL4 reporter transcription. A digest of the protocol: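 Transient transfection of HepG2 with multiplexed GAL4-UAS reporter units; exogenous FXR-GAL4 chimera. Dose 24 h → TriZol RNA → oligo(dT) RT → PCR, 6-FAM primer extension, HpaI cut → CE. Gain vs DMSO.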
Sequence of Bile acid receptor (Homo sapiens) (Q96RI1 whole entry, looked up, the tested form may be a part): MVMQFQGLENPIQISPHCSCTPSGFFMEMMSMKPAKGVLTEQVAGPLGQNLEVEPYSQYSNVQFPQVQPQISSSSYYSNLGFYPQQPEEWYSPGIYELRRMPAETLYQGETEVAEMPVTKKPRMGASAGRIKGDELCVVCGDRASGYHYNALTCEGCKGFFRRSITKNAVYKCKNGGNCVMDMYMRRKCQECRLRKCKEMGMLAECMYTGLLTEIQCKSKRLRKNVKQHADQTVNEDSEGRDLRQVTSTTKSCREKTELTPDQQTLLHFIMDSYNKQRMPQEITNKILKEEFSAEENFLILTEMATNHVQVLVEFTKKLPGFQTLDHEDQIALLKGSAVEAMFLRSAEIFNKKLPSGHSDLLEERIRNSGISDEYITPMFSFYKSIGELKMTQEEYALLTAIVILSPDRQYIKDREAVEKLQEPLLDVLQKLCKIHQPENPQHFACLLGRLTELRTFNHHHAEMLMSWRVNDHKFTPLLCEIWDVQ

Assay [5] deals with Oxysterols receptor LXR-alpha (Homo sapiens) (UniProt Q13133). Put plainly: ATG_LXRa_TRANS: Attagene TRANS-FACTORIAL HepG2 Assay for human Liver X Receptor alpha (LXRa) (AID 2282980). Particulars: HepG2 Attagene TRANS reporter, LXRa transactivation. Summed up: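 Transfect HepG2 with GAL4-UAS multiplex reporter constructs (TRANS format, chimeric receptor-GAL4); treat 24 h; extract RNA, reverse-transcribe, PCR-amplify, FAM-label, HpaI-digest; resolve fragments by capillary electrophoresis. Upward response vs DMSO.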
Sequence of Oxysterols receptor LXR-alpha (Homo sapiens) (Q13133 whole entry, looked up, the tested form may be a part): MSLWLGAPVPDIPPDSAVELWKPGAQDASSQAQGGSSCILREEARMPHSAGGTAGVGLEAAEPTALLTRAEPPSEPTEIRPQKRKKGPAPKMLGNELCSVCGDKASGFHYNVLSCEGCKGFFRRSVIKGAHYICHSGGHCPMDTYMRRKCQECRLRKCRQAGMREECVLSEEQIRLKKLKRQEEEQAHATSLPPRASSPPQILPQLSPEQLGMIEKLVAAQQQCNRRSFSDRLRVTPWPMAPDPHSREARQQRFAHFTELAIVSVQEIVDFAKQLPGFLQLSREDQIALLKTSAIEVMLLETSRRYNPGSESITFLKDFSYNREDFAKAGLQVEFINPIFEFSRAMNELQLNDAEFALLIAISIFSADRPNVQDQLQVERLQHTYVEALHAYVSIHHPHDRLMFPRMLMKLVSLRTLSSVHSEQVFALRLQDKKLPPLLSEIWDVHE

Assay [6] has as its target human Peroxisome Proliferator-activated Receptor delta (PPARd), PPARD (gene 5467) (UniProt Q03181). The assay can be described thus: ATG_PPARd_TRANS: Attagene TRANS-FACTORIAL HepG2 Assay for human Peroxisome Proliferator-activated Receptor delta (PPARd) (AID 2283002). A digest of the protocol:
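HepG2 cells transiently transfected with multiplexed GAL4-UAS reporter units and exogenous chimeric NR-Gal4 proteins; 24 h compound exposure. Reporter mRNA measured by RT-PCR, 6-FAM labelling, HpaI digestion and capillary electrophoresis; gain of signal versus DMSO.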

For assay [7], the target named is Retinoic acid receptor RXR-alpha (Homo sapiens) (UniProt P19793). Put plainly: ATG_RXRa_TRANS: Attagene TRANS-FACTORIAL HepG2 Assay for human Retinoid X Receptor alpha (RXRa) (AID 2283012). A digest of the protocol:
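Measures exogenous chimeric NR-GAL4 activity in transfected HepG2 liver cells after 24 h of dosing. Induced reporter mRNA was detected by RT-PCR with capillary electrophoresis, and gain of signal was analysed against DMSO.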

For assay [8], the target named is human Vitamin D Receptor (VDR), VDR (gene 7421) (UniProt P11473). The assay can be described thus: ATG_VDR_TRANS: Attagene TRANS-FACTORIAL HepG2 Assay for human Vitamin D Receptor (VDR) (AID 2283022). A digest of the protocol: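 Steps: transfect HepG2 with GAL4-UAS-driven reporter constructs; dose compounds 24 h; isolate RNA, reverse-transcribe, PCR-amplify with 6-FAM-labelled primer extension and HpaI digestion; quantify fragments by capillary electrophoresis relative to DMSO.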
Sequence of human Vitamin D Receptor (VDR), VDR (gene 7421) (P11473 whole entry, looked up, the tested form may be a part): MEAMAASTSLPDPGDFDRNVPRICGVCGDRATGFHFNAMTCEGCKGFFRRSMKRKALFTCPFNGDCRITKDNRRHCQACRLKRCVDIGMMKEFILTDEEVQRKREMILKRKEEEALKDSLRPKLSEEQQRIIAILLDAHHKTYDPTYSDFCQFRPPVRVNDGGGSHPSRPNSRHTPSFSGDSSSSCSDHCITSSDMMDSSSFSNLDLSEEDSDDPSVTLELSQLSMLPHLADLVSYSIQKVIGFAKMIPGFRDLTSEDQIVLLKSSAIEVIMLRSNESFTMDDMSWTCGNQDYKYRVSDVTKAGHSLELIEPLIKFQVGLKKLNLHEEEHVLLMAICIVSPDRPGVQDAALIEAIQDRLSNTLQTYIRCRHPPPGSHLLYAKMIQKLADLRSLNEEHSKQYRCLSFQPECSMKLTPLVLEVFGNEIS

The nature of assay [9]: TOX21_p53_BLA_p4_viability: Viability Assessment in the Tox21 HCT-116 p53 Agonism Beta-lactamase Assay, Phase 4 (AID 2283597).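 Further: hits lower the luminescence signal meaning cytotoxicity.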 Summed up: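 Readout: ATP luminescence (CellTiter-Glo), measured 30 min after reagent addition at RT. The reagent followed a 2 h CCF4-AM incubation, and the cells had been exposed to compound for 16 h at 37C.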
A short description of assay [10]: ACEA_ER_AUC_viability: ACEA Biosciences xCELLigence Real-Time Cell Analysis on Estrogen Receptor Agonism for Viability (AID 2283782).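 Further: hit means loss of impedance signal meaning reduced cell growth or viability.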 A digest of the protocol: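 Continuous-exposure impedance cell analysis uses T-47D cells in charcoal-stripped serum, eight 1:4 dilutions topping at 100 uM final, biological duplicate. Area under the growth curve at 80 h is fitted against DMSO baseline.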

Assay [11] is described as follows: ATG_PPRE_CIS: Attagene CIS-FACTORIAL HepG2 Assay for human Peroxisome Proliferator-activated Response Element (PPRE) (AID 2282958; active means hit-call score of the fitted dose curve at least 0.9, where 1 is the maximum; inactive means score below 0.9). Particulars: HepG2 PPRE cis-element reporter, Attagene transcription factor profiling; actives raise or lower the signal. Summed up:
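Endogenous PPRE-driven transcription is measured in HepG2 cells carrying transfected multi-reporter constructs. Reporter transcripts are quantified by RT-PCR, HpaI digestion and capillary electrophoresis 24 h after dosing. DMSO baseline, bidirectional fit.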

The target in assay [12] is Oxysterols receptor LXR-beta (Homo sapiens) (UniProt P55055). Put plainly: ATG_LXRb_TRANS: Attagene TRANS-FACTORIAL HepG2 Assay for human Liver X Receptor beta (LXRb) (AID 2282981). Particulars: HepG2 Attagene TRANS GAL4-LXRb reporter, mRNA. A digest of the protocol:
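Measures induction of a Gal4-driven reporter transcript in HepG2 cells expressing an exogenous LXRb-Gal4 fusion. Cells are exposed to compound for 24 h before RNA isolation and RT-PCR with capillary electrophoresis detection.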

Assay [13] addresses Peroxisome proliferator-activated receptor gamma (Homo sapiens) (UniProt P37231). The assay can be described thus: ATG_PPARg_TRANS: Attagene TRANS-FACTORIAL HepG2 Assay for human Peroxisome Proliferator-activated Receptor-gamma (PPARg) (AID 2283007). Summed up: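 After 24 h of chemical exposure, transfected HepG2 cells carrying PPARγ-Gal4 chimera reporter constructs are lysed for RNA. Reporter transcripts are measured by RT-PCR and capillary electrophoresis with fluorescent labelling, and gain of signal is fitted versus DMSO.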

Assay [14] is described as follows: ATG_GAL4_TRANS: Attagene TRANS-FACTORIAL HepG2 Assay for GAL4 (Internal Marker) (AID 2282976). Particulars: HepG2 Attagene TRANS GAL4 internal marker reporter. Summed up:
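First, HepG2 cells were transfected with reporter units under GAL4-UAS control. Next, they were treated with chemical for 24 h. Finally, RNA was reverse-transcribed, PCR-amplified, FAM-labelled and resolved by capillary electrophoresis, with induction scored against DMSO.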

The target of assay [15] is Nuclear receptor subfamily 1 group I member 3 (Homo sapiens) (UniProt Q14994). The assay can be described thus: ATG_CAR_TRANS: Attagene TRANS-FACTORIAL HepG2 Assay for human Constitutive Androstane Receptor (CAR) (AID 2282969).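 Further: activators raise reporter mRNA above DMSO so AC50 marks induction.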 Particulars: HepG2 Attagene TRANS-FACTORIAL CAR reporter. Summed up: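 Steps: transient transfection of HepG2 with multiple GAL4-UAS reporter units; 24 h compound incubation; RNA isolation, RT-PCR, 6-FAM primer extension, HpaI digest; capillary electrophoresis. Gain-of-signal relative to DMSO negative control.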
Sequence of Nuclear receptor subfamily 1 group I member 3 (Homo sapiens) (Q14994 whole entry, looked up, the tested form may be a part): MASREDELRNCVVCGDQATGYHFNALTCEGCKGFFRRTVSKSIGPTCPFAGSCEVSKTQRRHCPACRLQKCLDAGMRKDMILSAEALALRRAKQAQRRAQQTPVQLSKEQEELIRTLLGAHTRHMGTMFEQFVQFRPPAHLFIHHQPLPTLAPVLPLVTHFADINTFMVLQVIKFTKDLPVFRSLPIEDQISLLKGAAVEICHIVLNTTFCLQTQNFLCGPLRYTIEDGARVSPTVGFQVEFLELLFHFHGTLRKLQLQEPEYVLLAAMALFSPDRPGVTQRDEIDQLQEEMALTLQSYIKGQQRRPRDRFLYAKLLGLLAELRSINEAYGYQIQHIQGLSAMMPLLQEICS

Assay [16] addresses human Thyroid Receptor alpha (THRa1), THRA (gene 7067) (UniProt P10827). Put plainly: ATG_THRa1_TRANS: Attagene TRANS-FACTORIAL HepG2 Assay for human Thyroid Receptor alpha (THRa1) (AID 2283014). Summed up: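 Reporter transcript induction, read by capillary electrophoresis of 6-FAM-labelled RT-PCR products, reflects activity of a transfected THRa1-Gal4 fusion in HepG2 liver cells. Cells were dosed for 24 h; activity was fitted in the positive direction against DMSO.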

Assay [17] in a line: ATG_M_06_TRANS: Attagene TRANS-FACTORIAL HepG2 Assay for M06 Transcription Factor (Internal Marker) (AID 2282983).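 Further: reporter transcript level by RT-PCR then capillary electrophoresis fluorescence.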 Particulars: HepG2 Attagene TRANS M06 internal marker reporter. Summed up:
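Background control endpoint: reporter mRNA from transiently transfected HepG2 after 24 h dosing, detected by RT-PCR with capillary electrophoresis fluorescence. Analysed for gain versus DMSO.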

A short description of assay [18]: CCTE_Harrill_HTTr_Viability_MCF7: CCTE's 6-hour Cell Viability Assessment for the High-Throughput Transcriptomics (HTTr) Platform, in MCF-7 cells cultured in DMEM + 10% fetal bovine serum, Harrill Lab (AID 2284010; active means hit-call score of the fitted dose curve at least 0.9, where 1 is the maximum; inactive means score below 0.9). Summed up:
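Read-out is propidium iodide gain of signal by high-content imaging, reflecting membrane integrity loss. Measurements are taken 6 h after dosing, eight concentrations per chemical, with DMSO serving as baseline for bidirectional curve fitting.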

The nature of assay [19]: CCTE_Harrill_HTTr_Apoptosis_MCF7: CCTE's 6-hour Apoptosis Assessment for the High-Throughput Transcriptomics (HTTr) Platform, in MCF-7 cells cultured in DMEM + 10% fetal bovine serum, Harrill Lab (AID 2284011; active means hit-call score of the fitted dose curve at least 0.9, where 1 is the maximum; inactive means score below 0.9). A digest of the protocol:
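MCF-7 (DMEM + 10% FBS), 384-well; 8-pt dilution series, 6 h chemical exposure; caspase-3/7 activation via CellEvent Caspase 3/7 Green, HCI; bidirectional fit vs DMSO.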

Sequence of Retinoic acid receptor RXR-alpha (Homo sapiens) (P19793 whole entry, looked up, the tested form may be a part): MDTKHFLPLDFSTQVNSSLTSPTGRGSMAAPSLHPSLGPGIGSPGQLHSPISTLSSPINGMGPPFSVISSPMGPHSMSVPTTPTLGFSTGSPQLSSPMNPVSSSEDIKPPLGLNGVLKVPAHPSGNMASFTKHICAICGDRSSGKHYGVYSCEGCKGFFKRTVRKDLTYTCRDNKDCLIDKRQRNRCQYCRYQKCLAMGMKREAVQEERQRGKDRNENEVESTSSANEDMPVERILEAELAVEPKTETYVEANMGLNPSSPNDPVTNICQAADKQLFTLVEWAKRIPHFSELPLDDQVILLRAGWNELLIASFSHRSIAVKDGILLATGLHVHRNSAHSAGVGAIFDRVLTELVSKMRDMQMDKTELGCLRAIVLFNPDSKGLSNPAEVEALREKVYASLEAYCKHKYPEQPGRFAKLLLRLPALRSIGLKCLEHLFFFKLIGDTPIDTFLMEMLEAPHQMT
Sequence of Oxysterols receptor LXR-beta (Homo sapiens) (P55055 whole entry, looked up, the tested form may be a part): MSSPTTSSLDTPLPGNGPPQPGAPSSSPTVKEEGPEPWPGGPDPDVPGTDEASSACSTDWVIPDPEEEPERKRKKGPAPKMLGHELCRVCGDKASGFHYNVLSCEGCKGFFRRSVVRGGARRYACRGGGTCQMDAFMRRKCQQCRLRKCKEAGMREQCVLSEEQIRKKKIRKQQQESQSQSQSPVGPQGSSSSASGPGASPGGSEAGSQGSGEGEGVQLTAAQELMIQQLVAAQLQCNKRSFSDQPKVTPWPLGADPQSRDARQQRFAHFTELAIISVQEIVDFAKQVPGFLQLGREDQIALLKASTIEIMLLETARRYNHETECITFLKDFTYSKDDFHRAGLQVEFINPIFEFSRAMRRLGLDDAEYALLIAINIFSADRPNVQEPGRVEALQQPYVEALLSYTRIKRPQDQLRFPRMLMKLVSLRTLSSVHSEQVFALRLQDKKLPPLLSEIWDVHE
Sequence of human Peroxisome Proliferator-activated Receptor delta (PPARd), PPARD (gene 5467) (Q03181 whole entry, looked up, the tested form may be a part): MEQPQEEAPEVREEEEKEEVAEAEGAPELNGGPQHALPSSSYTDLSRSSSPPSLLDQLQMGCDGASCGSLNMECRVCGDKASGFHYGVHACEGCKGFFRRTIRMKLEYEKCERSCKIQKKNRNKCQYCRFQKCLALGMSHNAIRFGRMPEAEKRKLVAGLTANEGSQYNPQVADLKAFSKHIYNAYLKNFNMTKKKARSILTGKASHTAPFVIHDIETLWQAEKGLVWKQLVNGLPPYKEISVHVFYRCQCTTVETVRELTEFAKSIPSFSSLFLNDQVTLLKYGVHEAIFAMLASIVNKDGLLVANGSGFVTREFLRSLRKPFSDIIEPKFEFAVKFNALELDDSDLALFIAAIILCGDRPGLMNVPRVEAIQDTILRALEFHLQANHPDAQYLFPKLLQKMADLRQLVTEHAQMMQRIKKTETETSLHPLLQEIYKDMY
Sequence of Peroxisome proliferator-activated receptor gamma (Homo sapiens) (P37231 whole entry, looked up, the tested form may be a part): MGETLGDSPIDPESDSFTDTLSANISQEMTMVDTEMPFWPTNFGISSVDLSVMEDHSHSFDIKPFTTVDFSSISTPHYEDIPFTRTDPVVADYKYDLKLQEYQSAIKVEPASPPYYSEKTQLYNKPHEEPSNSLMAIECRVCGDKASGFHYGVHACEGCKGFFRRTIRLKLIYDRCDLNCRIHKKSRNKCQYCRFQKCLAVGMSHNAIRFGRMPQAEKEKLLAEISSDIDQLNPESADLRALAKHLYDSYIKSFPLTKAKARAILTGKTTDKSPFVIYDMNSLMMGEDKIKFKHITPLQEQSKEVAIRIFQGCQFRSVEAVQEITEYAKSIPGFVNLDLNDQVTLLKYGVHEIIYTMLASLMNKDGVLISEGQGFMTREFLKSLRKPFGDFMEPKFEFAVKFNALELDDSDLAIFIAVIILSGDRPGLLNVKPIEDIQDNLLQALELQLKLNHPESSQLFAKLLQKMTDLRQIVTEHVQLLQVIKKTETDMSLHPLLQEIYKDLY
Sequence of human Thyroid Receptor alpha (THRa1), THRA (gene 7067) (P10827 whole entry, looked up, the tested form may be a part): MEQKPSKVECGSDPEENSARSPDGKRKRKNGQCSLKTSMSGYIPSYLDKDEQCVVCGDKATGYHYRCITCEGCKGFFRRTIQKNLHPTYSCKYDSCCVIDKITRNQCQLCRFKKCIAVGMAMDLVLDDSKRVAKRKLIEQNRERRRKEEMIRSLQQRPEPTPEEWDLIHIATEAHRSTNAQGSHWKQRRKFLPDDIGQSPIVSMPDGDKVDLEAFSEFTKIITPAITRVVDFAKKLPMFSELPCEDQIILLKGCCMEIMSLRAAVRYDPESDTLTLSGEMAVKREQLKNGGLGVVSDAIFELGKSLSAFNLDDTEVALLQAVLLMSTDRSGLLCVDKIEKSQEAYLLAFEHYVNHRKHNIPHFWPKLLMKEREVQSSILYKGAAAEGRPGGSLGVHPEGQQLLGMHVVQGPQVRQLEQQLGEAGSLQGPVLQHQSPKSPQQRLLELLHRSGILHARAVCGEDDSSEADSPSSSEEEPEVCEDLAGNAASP

One may read the AC50 as the midpoint of the concentration-response curve, whichever way the signal moves. Turning to `CCCCCCCCCC/C=C/C1CC(=O)OC1=O` (centres undefined), the outcome in assay [1], in assay [2], in assay [3], in assay [4], in [5] and in assay [6] was inactive. Also, the outcome in assay [7], in [8] and in assay [9] was inactive. Also, the AC50 in assay [10] was 64.1 µM (active).
Take `CN(C)Cc1cc(C(C)(C)C)c(O)c(C(C)(C)C)c1`: the compound was classed as inactive in assay [11], in assay [2], in assay [5], in assay [12], in assay [6] and in assay [13]. Besides, the compound was classed as inactive in [8] and in [9]. Moreover, the AC50 in assay [7] was 22.9 µM (active).
In the case of `CCCCC(CC)COC(=O)CS` (centres undefined), the AC50 in assay [1] is 26.4 µM (active). The compound was called inactive in assay [2], in assay [14], in assay [3], in assay [8], in assay [9] and in assay [10].
For the compound `CC(=O)c1nccs1`, the outcome in assay [11], in assay [1], in assay [15], in [2], in assay [3] and in assay [5] was inactive. Moreover, the compound was called inactive in assay [12], in [13] and in assay [16].
Consider `O=C(c1ccccc1)c1ccccc1O`, for which the result in [15], in assay [3], in assay [17], in [13], in [7] and in [8] was inactive. Further, the AC50 in assay [10] was 76.9 µM (active).
In the case of `Cc1ccnc(N)c1`, the compound was classed as inactive in assay [11], in assay [2], in [14], in assay [12], in assay [13] and in assay [16]. Moreover, the result in assay [9], in [18] and in assay [19] was inactive.
On to `CC(C)n1c(/C=C/[C@@H](O)C[C@@H](O)CC(=O)O)c(-c2ccc(F)cc2)c2ccccc21`, for which the AC50 was 36.3 µM (active) in [11], 5.07 µM (active) in assay [13] and 43.3 µM (active) in assay [9]. The compound was called inactive in assay [2], in assay [14], in assay [3], in [5], in assay [12] and in [17]. In addition, the compound was classed as inactive in [6], in assay [9], in [18] and in assay [19].
